Results published in PubChem BioAssay (NCI).
Compounds without any hit were thinned out: in the full panel of roughly 79,000, 15% have a hit. The source made the active and inactive calls. Rule as the data show it: active = growth inhibition above about 70%; inactive = the rest.

Columns and labels:
[1] = NCI Yeast Anticancer Drug Screen. Data for the rad50 strain (AID 155);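 also: 0% = growth of vehicle-only cultures of the same strain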; details: S. cerevisiae rad50 strain growth inhibition, active compounds read high
Method in brief: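 Growth of the mutant yeast was measured after compound exposure and referenced to vehicle-treated cultures.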

[2] = NCI Yeast Anticancer Drug Screen. Data for the mec2-1 strain (AID 157); details: S. cerevisiae mec2-1 strain, active compounds read high
Method in brief: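 Growth inhibition is read against vehicle-treated controls after compound exposure of the mec2-1 yeast strain, which is defective in DNA damage repair or cell cycle control.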

[3] = NCI Yeast Anticancer Drug Screen. Data for the sgs1 mgt1 strain (AID 161);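 also: 0% = growth of cultures given vehicle only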; details: S. cerevisiae sgs1 mgt1 strain, active compounds read high
Method in brief: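 Percent growth inhibition was derived by comparing compound-exposed mutant yeast with vehicle-exposed cultures. The strain carries alterations in DNA damage repair.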

[4] = NCI Yeast Anticancer Drug Screen. Data for the cln2 rad14 strain (AID 165);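 also: 0% = growth equal to vehicle treated cultures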; details: S. cerevisiae cln2 rad14 strain, active compounds read high
Method in brief: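 Growth inhibition, relative to vehicle-treated controls, is the read-out. The test organism is a yeast strain with defined genetic alterations, cln2 rad14.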

[5] = NCI Yeast Anticancer Drug Screen. Data for the bub3 strain (AID 167); details: S. cerevisiae bub3 mutant strain, active compounds read high
Method in brief: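 Whole-cell yeast assay. The mutant strain was incubated with compounds, and growth inhibition was determined by comparison with vehicle-treated cells.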

[6] = NCI Yeast Anticancer Drug Screen. Data for the mlh1 rad18 strain (AID 175); details: S. cerevisiae mlh1 rad18 strain growth inhibition, active compounds read high
Method in brief: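 Cells of a genetically altered yeast strain, deficient in DNA damage repair, were treated with compound. Their growth was then compared with that of vehicle-treated cultures to give inhibition.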

[7] = at 5.0 µM (retest, dose inferred, filed as 0.5)
[8] = at 50.0 µM (retest, dose inferred, filed as 5.0)

Measured: growth inhibition

O=[N+]([O-])/C(Cl)=C(\Sc1ccccc1)C(Cl)=C(Cl)Cl
active: [1]; [7] 100% | [1]; [8] 99% | [1]; at 50.0 µM 89.8% | [2]; [7] 100% | [2]; [8] 100% | [2]; at 50.0 µM 93.4% | [3]; [7] 99% | [3]; [8] 99% | [3]; at 50.0 µM 90.6% | [4]; [7] 99% | [4]; [8] 99% | [4]; at 50.0 µM 91.9% | [5]; [7] 99% | [5]; [8] 99% | [5]; at 50.0 µM 91.8% | [6]; [7] 100% | [6]; [8] 99% | [6]; at 50.0 µM 86.8%

COC(=O)C1c2cc(C)ccc2-c2ccc(C)cc21
inactive: [1]; [7] 31% | [1]; [8] 2% | [1]; at 50.0 µM 13.6% | [2]; [7] 3% | [2]; [8] -17% | [2]; at 50.0 µM 13.3% | [3]; [7] 0% | [3]; [8] 23% | [3]; at 50.0 µM 2.95% | [4]; [7] -14% | [4]; [8] 8% | [4]; at 50.0 µM 30.2% | [5]; [7] -10% | [5]; [8] 18% | [5]; at 50.0 µM 6.75% | [6]; [7] 4% | [6]; [8] 26% | [6]; at 50.0 µM 49.5%

Nc1c(Cl)[nH]c(C(F)(F)F)nc1=S
inactive: [1]; [7] -2% | [1]; [8] -7% | [1]; at 50.0 µM 5.2% | [2]; [7] -7% | [2]; [8] -1% | [2]; at 50.0 µM -4.75% | [3]; [7] -9% | [3]; [8] -7% | [3]; at 50.0 µM -2.45% | [4]; [7] -7% | [4]; [8] 4% | [4]; at 50.0 µM 15.3% | [5]; [7] -3% | [5]; [8] 10% | [5]; at 50.0 µM -9.45% | [6]; [7] 0% | [6]; [8] 1% | [6]; at 50.0 µM 23.3%

CCCCCCCn1ccnc1NCCCCCCCCCCNc1nccn1CCCCCCC
inactive: [1]; [7] -3% | [2]; [7] -5% | [3]; [7] -6% | [3]; at 50.0 µM 47.4% | [4]; [7] -4% | [5]; [7] 1% | [6]; [7] -1%
active: [1]; [8] 98% | [1]; at 50.0 µM 99.3% | [2]; [8] 98% | [2]; at 50.0 µM 99.6% | [3]; [8] 99% | [4]; [8] 98% | [4]; at 50.0 µM 93.9% | [5]; [8] 98% | [5]; at 50.0 µM 94.5% | [6]; [8] 98% | [6]; at 50.0 µM 98.9%

O=C(O)c1ccc(C(=O)c2ccccc2C(=O)O)cc1
inactive: [1]; [7] -3% | [1]; [8] -4% | [2]; [7] -5% | [2]; [8] -2% | [3]; [7] -1% | [3]; [8] -1% | [4]; [7] -2% | [4]; [8] -7% | [5]; [7] 0% | [5]; [8] -1% | [6]; [7] 1% | [6]; [8] 0%
active: [1]; at 50.0 µM 99.3% | [2]; at 50.0 µM 99.7% | [3]; at 50.0 µM 99.4% | [4]; at 50.0 µM 98.5% | [5]; at 50.0 µM 99.7% | [6]; at 50.0 µM 99.3%

COC1=CC(=O)C(C#CCOCc2ccccc2)=CC1=O
active: [1]; [8] 99% | [1]; at 50.0 µM 99.1% | [2]; [8] 99% | [2]; at 50.0 µM 99.2% | [3]; [8] 79% | [3]; at 50.0 µM 99% | [4]; [8] 98% | [4]; at 50.0 µM 94.7% | [5]; [8] 99% | [5]; at 50.0 µM 93% | [6]; [8] 99% | [6]; at 50.0 µM 98.8%
inactive: [1]; [7] 12% | [2]; [7] 0% | [3]; [7] -6% | [4]; [7] -8% | [5]; [7] -16% | [6]; [7] 8%

CCOP(=O)(OCC)C(NC(=O)OCC(Cl)(Cl)Cl)n1nnc(C(=O)OC)c1C(=O)OC (configuration not stated)
active: [1]; [8] 79% | [3]; [8] 89% | [5]; [8] 92% | [6]; [8] 70%
inactive: [1]; [7] -7% | [1]; at 50.0 µM -8.8% | [2]; [7] -4% | [2]; [8] 46% | [2]; at 50.0 µM 4.15% | [3]; [7] -6% | [3]; at 50.0 µM 10.6% | [4]; [7] -3% | [4]; [8] 69% | [4]; at 50.0 µM 36.4% | [5]; [7] -1% | [5]; at 50.0 µM -0.7% | [6]; [7] -1% | [6]; at 50.0 µM -1.15%

CC(C)c1ccc(/C=C(\NC(=O)c2ccccc2)c2nc3ccccc3[nH]2)cc1
active: [1]; at 50.0 µM 71.2% | [2]; at 50.0 µM 86.1% | [4]; at 50.0 µM 80.4% | [5]; [8] 71% | [5]; at 50.0 µM 88% | [6]; at 50.0 µM 93.3%
inactive: [1]; [7] -2% | [1]; [8] 60% | [2]; [7] -27% | [2]; [8] 53% | [3]; [7] -2% | [3]; [8] 67% | [3]; at 50.0 µM 56.5% | [4]; [7] -7% | [4]; [8] 49% | [5]; [7] 6% | [6]; [7] -3% | [6]; [8] 62%

CC(=O)NC1=C(Nc2ccc(-c3ccc(NC4=C(NC(C)=O)C(=O)c5ccccc5C4=O)cc3)cc2)C(=O)c2ccccc2C1=O
active: [1]; [7] 99% | [1]; [8] 98% | [1]; at 50.0 µM 99.2% | [2]; [7] 100% | [2]; [8] 99% | [2]; at 50.0 µM 99.5% | [3]; [7] 100% | [3]; [8] 99% | [3]; at 50.0 µM 99.5% | [4]; [7] 99% | [4]; [8] 98% | [4]; at 50.0 µM 99.1% | [5]; [7] 99% | [5]; [8] 99% | [5]; at 50.0 µM 98.7% | [6]; [7] 99% | [6]; [8] 99% | [6]; at 50.0 µM 99.3%
